# According to ChEMBL document CHEMBL5606458, “ASAP - ZIKV NS2B-NS3 protease fluorescence single point” (2024):
# Out of some 2,700 compounds screened, about 160 (5.9%) showed an effect of 50% or more. The entries come from a sample that favours strong results as a whole.
# Target: Nonstructural protein 3 (Zika virus) (UniProt A0A024AXB9)
# Sequence (A0A024AXB9 as listed by the source): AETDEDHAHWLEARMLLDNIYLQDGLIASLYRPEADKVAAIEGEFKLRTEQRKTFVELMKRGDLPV
compound,measurement,setting,value
c1cc(CN2CCC(c3c[nH]c4ncccc34)CC2)c2[nH]ccc2c1,inhibition,"PRVABC59, Concentration 49.5 uM, Number of replicates 2.0, Standard deviation 0.810920201040277 %",22.9%
same,inhibition,"PRVABC59, Concentration 99.01 uM, Number of replicates 2.0, Standard deviation 0.8653267248460199 %",30.1%
same,inhibition,"PRVABC59, Concentration 198.0 uM, Number of replicates 2.0, Standard deviation 1.207313671508752 %",32%
N#C[C@H]1CCCN(Cc2c[nH]c3ccccc23)C1,inhibition,"PRVABC59, Concentration 49.5 uM, Number of replicates 2.0, Standard deviation 3.0443309311516127 %",3.62%
same,inhibition,"PRVABC59, Concentration 99.01 uM, Number of replicates 2.0, Standard deviation 5.606340240027709 %",5.66%
same,inhibition,"PRVABC59, Concentration 198.0 uM, Number of replicates 2.0, Standard deviation 2.4427254668079588 %",8.81%
O=C1NCc2ccccc2C12CCN(CCn1cc(-c3ccccc3)cn1)CC2,inhibition,"PRVABC59, Concentration 49.5 uM, Number of replicates 2.0, Standard deviation 2.8974171324862783 %",-1.24%
same,inhibition,"PRVABC59, Concentration 99.01 uM, Number of replicates 2.0, Standard deviation 3.3976160570541145 %",2.72%
same,inhibition,"PRVABC59, Concentration 198.0 uM, Number of replicates 2.0, Standard deviation 1.9883423160607387 %",8.7%
CCn1ccnc(N2CC[C@H](c3ccncc3)C2)c1=O,inhibition,"PRVABC59, Concentration 50.0 uM, Number of replicates 2.0, Standard deviation 13.086126440978003 %",15.5%
same,inhibition,"PRVABC59, Concentration 100.0 uM, Number of replicates 2.0, Standard deviation 1.9353273126054316 %",11.2%
same,inhibition,"PRVABC59, Concentration 200.0 uM, Number of replicates 2.0, Standard deviation 4.176368308171179 %",19%
Cc1nc([C@H]2CCCNC2)[nH]c1C(=O)Nc1ccccn1,inhibition,"PRVABC59, Concentration 49.5 uM, Number of replicates 2.0, Standard deviation 0.17090445918731104 %",8.49%
same,inhibition,"PRVABC59, Concentration 99.01 uM, Number of replicates 2.0, Standard deviation 0.26430592158490923 %",17.8%
same,inhibition,"PRVABC59, Concentration 198.0 uM, Number of replicates 2.0, Standard deviation 0.13314627771815937 %",30.2%
CCn1ccnc(N2CCC(c3c[nH]c4ccccc34)CC2)c1=O,inhibition,"PRVABC59, Concentration 49.5 uM, Number of replicates 2.0, Standard deviation 0.010362729937070537 %",13.2%
same,inhibition,"PRVABC59, Concentration 99.01 uM, Number of replicates 2.0, Standard deviation 0.987094027815814 %",22.1%
same,inhibition,"PRVABC59, Concentration 198.0 uM, Number of replicates 2.0, Standard deviation 0.3108960594532158 %",8.34%
c1cnc2c(CN3CCC(c4c[nH]c5cccnc45)CC3)c[nH]c2c1,inhibition,"PRVABC59, Concentration 49.5 uM, Number of replicates 2.0, Standard deviation 0.7260748860651783 %",51.4%
same,inhibition,"PRVABC59, Concentration 99.01 uM, Number of replicates 2.0, Standard deviation 0.6197542344872328 %",66.3%
same,inhibition,"PRVABC59, Concentration 198.0 uM, Number of replicates 2.0, Standard deviation 0.45379950118904117 %",74.9%
c1ccc2c(CN3CCC[C@H](c4c[nH]c5ccccc45)C3)c[nH]c2c1,inhibition,"PRVABC59, Concentration 50.0 uM, Number of replicates 2.0, Standard deviation 1.0176784784936235 %",17.6%
same,inhibition,"PRVABC59, Concentration 100.0 uM, Number of replicates 2.0, Standard deviation 1.399627381040445 %",30%
same,inhibition,"PRVABC59, Concentration 200.0 uM, Number of replicates 2.0, Standard deviation 0.26403213565698247 %",45.3%
c1ccc2c([C@H]3CCN(CC4CCOCC4)C3)c[nH]c2c1,inhibition,"PRVABC59, Concentration 49.5 uM, Number of replicates 2.0, Standard deviation 2.5997737280788282 %",6.89%
same,inhibition,"PRVABC59, Concentration 99.01 uM, Number of replicates 2.0, Standard deviation 3.698865419379611 %",11.8%
same,inhibition,"PRVABC59, Concentration 198.0 uM, Number of replicates 2.0, Standard deviation 1.139250220086327 %",22.2%
c1cc(CN2CCC(c3c[nH]c4cccnc34)CC2)c2cn[nH]c2c1,inhibition,"PRVABC59, Concentration 49.5 uM, Number of replicates 2.0, Standard deviation 0.9568639478402843 %",4.4%
same,inhibition,"PRVABC59, Concentration 99.01 uM, Number of replicates 2.0, Standard deviation 0.8012763277514082 %",10%
same,inhibition,"PRVABC59, Concentration 198.0 uM, Number of replicates 2.0, Standard deviation 3.635563550314553 %",17.8%
c1cc(CN2CCC(c3c[nH]c4cccnc34)CC2)c2[nH]ncc2c1,inhibition,"PRVABC59, Concentration 49.5 uM, Number of replicates 2.0, Standard deviation 1.1670691631522456 %",7.96%
same,inhibition,"PRVABC59, Concentration 99.01 uM, Number of replicates 2.0, Standard deviation 0.8238130905871536 %",15.7%
same,inhibition,"PRVABC59, Concentration 198.0 uM, Number of replicates 2.0, Standard deviation 0.8191324301789277 %",25.9%
c1ccc2c(CN3CC[C@H](c4c[nH]c5ccccc45)C3)c[nH]c2c1,inhibition,"PRVABC59, Concentration 50.0 uM, Number of replicates 2.0, Standard deviation 0.9766631885715499 %",20.3%
same,inhibition,"PRVABC59, Concentration 100.0 uM, Number of replicates 2.0, Standard deviation 0.28966551174652017 %",37.5%
same,inhibition,"PRVABC59, Concentration 200.0 uM, Number of replicates 2.0, Standard deviation 1.348359280162217 %",55.9%
CCn1ccc2cc(CN3CCC(c4c[nH]c5cccnc45)CC3)ccc21,inhibition,"PRVABC59, Concentration 49.5 uM, Number of replicates 2.0, Standard deviation 2.8809639300582925 %",3.93%
same,inhibition,"PRVABC59, Concentration 99.01 uM, Number of replicates 2.0, Standard deviation 1.8463057507050853 %",15.6%
same,inhibition,"PRVABC59, Concentration 198.0 uM, Number of replicates 2.0, Standard deviation 0.9205600012321524 %",34.4%
c1ccc2c(CN3CCC(c4c[nH]c5cccnc45)CC3)n[nH]c2c1,inhibition,"PRVABC59, Concentration 49.5 uM, Number of replicates 2.0, Standard deviation 0.6456276790258886 %",55.4%
same,inhibition,"PRVABC59, Concentration 99.01 uM, Number of replicates 2.0, Standard deviation 0.2001199802254866 %",70.2%
same,inhibition,"PRVABC59, Concentration 198.0 uM, Number of replicates 2.0, Standard deviation 0.3311541950710681 %",79.4%
CCOc1cc(COc2cccnc2F)nc(N2CCNCC2)n1,inhibition,"PRVABC59, Concentration 49.5 uM, Number of replicates 2.0, Standard deviation 1.6064643888068098 %",4.13%
same,inhibition,"PRVABC59, Concentration 99.01 uM, Number of replicates 2.0, Standard deviation 0.9927585642556782 %",12.5%
same,inhibition,"PRVABC59, Concentration 198.0 uM, Number of replicates 2.0, Standard deviation 0.42007662758371656 %",31.7%
O=C(Cn1ccc2cccnc21)N1CC[C@H](c2c[nH]c3ccccc23)C1,inhibition,"PRVABC59, Concentration 49.5 uM, Number of replicates 2.0, Standard deviation 2.6403237167933415 %",8.06%
same,inhibition,"PRVABC59, Concentration 99.01 uM, Number of replicates 2.0, Standard deviation 2.1942883394495833 %",14.3%
same,inhibition,"PRVABC59, Concentration 198.0 uM, Number of replicates 2.0, Standard deviation 1.481657960884592 %",24.1%
N[C@H]1CC[C@H](NC(=O)[C@@H](NC(=O)OCc2ccccc2)c2ccc(OCc3ccccc3)cc2)C1,inhibition,"PRVABC59, Concentration 49.5 uM, Number of replicates 2.0, Standard deviation 1.2628524282528915 %",15.2%
same,inhibition,"PRVABC59, Concentration 49.5 uM, Number of replicates 2.0, Standard deviation 5.748962140815482 %",7.84%
same,inhibition,"PRVABC59, Concentration 99.01 uM, Number of replicates 2.0, Standard deviation 1.1046736199175657 %",52.6%
same,inhibition,"PRVABC59, Concentration 99.01 uM, Number of replicates 2.0, Standard deviation 4.807656617809298 %",46.8%
same,inhibition,"PRVABC59, Concentration 198.0 uM, Number of replicates 2.0, Standard deviation 0.1296531469135765 %",80.8%
same,inhibition,"PRVABC59, Concentration 198.0 uM, Number of replicates 2.0, Standard deviation 1.4858618561424626 %",83.4%
N[C@@H]1CC[C@H](NC(=O)[C@@H](NC(=O)OCc2ccccc2)c2ccc(OCc3ccccc3)cc2)C1,inhibition,"PRVABC59, Concentration 49.5 uM, Number of replicates 2.0, Standard deviation 0.3008027321718269 %",7.24%
same,inhibition,"PRVABC59, Concentration 99.01 uM, Number of replicates 2.0, Standard deviation 0.0103741938798655 %",43%
same,inhibition,"PRVABC59, Concentration 198.0 uM, Number of replicates 2.0, Standard deviation 1.7866649254890776 %",79.8%
N[C@H]1CC[C@@H](NC(=O)[C@@H](NC(=O)OCc2ccccc2)c2ccc(OCc3ccccc3)cc2)C1,inhibition,"PRVABC59, Concentration 49.5 uM, Number of replicates 2.0, Standard deviation 1.7270227515739174 %",10.7%
same,inhibition,"PRVABC59, Concentration 99.01 uM, Number of replicates 2.0, Standard deviation 1.537724733346876 %",44.6%
same,inhibition,"PRVABC59, Concentration 198.0 uM, Number of replicates 2.0, Standard deviation 0.3345151533587208 %",79.2%
O=C(N[C@@H](C(=O)NC1CCNCC1)c1ccc(OCc2ccccc2)cc1)OCc1ccccc1,inhibition,"PRVABC59, Concentration 49.5 uM, Number of replicates 2.0, Standard deviation 1.3674946237357393 %",8.84%
same,inhibition,"PRVABC59, Concentration 99.01 uM, Number of replicates 2.0, Standard deviation 2.2060968748779715 %",27.2%
same,inhibition,"PRVABC59, Concentration 198.0 uM, Number of replicates 2.0, Standard deviation 0.9505739521685185 %",59.8%
